Results on 38 compounds are retold here after PubChem BioAssay (NCI).

This is part of a sample that, as a whole, favours compounds with a hit. Of some 83,000 tested, about 20% had one in any assay.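 Growth was measured after 48 h exposure to one concentration of compound in 96-well plates. Values under 10 count as active.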 Values without a mark were called inactive. Calls of active or inactive are those of the source.

The subject of the first experiment is NCI-H23 lung. The experiment is described as follows: NCI-60 one-dose screen, 48 h (100 = growth as untreated, 0 = no growth, -100 = all killed). The following applies: 10 µM unless noted.
Take `CCCOc1ccc2nc(NC(=O)OC)[nH]c2c1`: the growth is 21.9%.

On to `NS(=O)(=O)c1ccc(CN=C2NC(=O)S/C2=C\c2ccc(Br)cc2)cc1`, for which the growth was 97.6%.

Take `N=C(N)c1ccc(-c2ccc(-c3ccc4ccccc4c3)s2)s1`: the growth is 5.5% (active).

Regarding `COc1cc2nc(N3CCCC3)nc(Nc3ccccc3)c2cc1OC`, the growth was 2.6% (active).

Turning to `C#Cc1cccc(NC(=O)c2ccccc2NC(=O)C=C)c1`, the growth was 97.1% [8.25 µM].

Consider `C#CC(F)(F)[C@]1(O)CC[C@H]2[C@@H]3CCC4=CC(=O)CCC4=C3[C@@H](c3ccc(C(C)=O)cc3)C[C@@]21C`, for which the growth is 38.5%.

In the case of `Cc1ccc(NC(=O)/C=C/c2ccccc2)c(C(N)=O)c1`, the growth is 58.6%.

On to `CCOc1cc2ncc(C#N)c(Nc3ccc(OCc4cccc(F)c4)c(Cl)c3)c2cc1NC(=O)CC1CCSS1` (stereo unspecified), for which the growth was 47.4%.

Regarding `CCOC(=O)c1c(C(=O)OCC)c2cc(-c3ccn4c(C(=O)c5ccccc5)c(C(=O)OCC)c(C(=O)OCC)c4c3)ccn2c1C(=O)c1ccccc1`, the growth was 88.8%.

As to `NC(=O)c1cc(Br)ccc1NC(=O)/C=C/c1ccccc1`, the growth is 62%.

`COC(=O)[C@@H]1CCCN1C(=O)[C@@H]1CCCN1C(=O)[C@H](Cc1ccccc1)NC(=S)Nc1cc(C(F)(F)F)cc(C(F)(F)F)c1`: the growth was 89.2%.

Consider `COc1ccc(-c2cc(=O)c3c(OC)c4ccoc4cc3o2)cc1`, for which the growth is 99.4%.

For `NC(=NCCCC1(c2ccccc2)CCCC1)Nc1ccc(Cl)cc1`, the growth is 44%.

For the compound `COC(=O)c1ccc(Cn2cnc3c(N)ncnc32)cc1`, the growth was 103%.

Consider `Cc1ccc2oc(=O)cc(C3c4ccc([nH]4)C(c4cc(=O)oc5ccc(C)cc45)c4ccc([nH]4)C(c4cc(=O)oc5ccc(C)cc45)c4ccc([nH]4)C(c4cc(=O)oc5ccc(C)cc45)c4ccc3[nH]4)c2c1` (stereo unspecified), for which the growth was -53.2% (active).

Turning to `O=C1c2cccc3cccc(c23)C(=O)N1CCCCN1CCN(CCCCOc2ccc(-c3nc4ccc(N5CCOCC5)cc4[nH]3)cc2)CC1`, the growth was 79.2%.

On to `Cn1cc(-c2nonc2-c2cn(C)c3ccc(F)cc23)c2cc(F)ccc21`, for which the growth was 67.6%.

With `CCOC(=O)n1cc(-c2nonc2-c2cn(C)c3ncccc23)c2cc(F)ccc21`, the growth is 76%.

As to `C=CC(COC(c1ccccc1)(c1ccccc1)c1ccccc1)N(CC)CC` (stereo unspecified), the growth is 65.2%.

Regarding `COCCNc1ccc2c3c(cccc13)C(=O)N(CCN(C)C)C2=O`, the growth was 25.6%.

As for `O=C1CC(=NCC(=O)n2c(-c3ccccc3)nc3ccccc32)NN1`, the growth was 91.8%.

Consider `CC/C=C\C[C@H]1C/C=C2/C(=O)C=C[C@H]2C/C=C\CCCC(=O)O1`, for which the growth was 39.4%.

On to `CCOC(=O)c1sc2nc(-c3cccc(OC)c3)nc(N3CCOCC3)c2c1C`, for which the growth was 93.5%.

Take `CC(=O)Nc1ccc(S(=O)(=O)Nc2cccc(-c3nc(-c4ccc(NC(=O)c5cccnc5)cc4Cl)no3)c2)cc1`: the growth is 42.1%.

`COc1nc2c(c(=O)n1C)CN(Cc1ccccc1)C=N2`: the growth is 103%.

As to `CCC(=O)c1ccc(Cl)s1`, the growth was 104%.

As to `O=S(=O)(Nc1ccc(I)cc1F)c1ccc(-c2cnc(C3CC3)o2)cc1`, the growth is 71.2%.

As to `Cc1ccccc1COc1ccc(-c2onc(C)c2-c2ccc(Cl)cc2)cc1`, the growth was 73.8%.

Turning to `O=C(/C=C/c1ccc(C(F)(F)F)cc1)Nc1ccc(C=C2c3ccccc3C(=O)c3ccccc32)cc1`, the growth was 49.2%.

Regarding `COc1cccc2c1C(=O)c1c(O)c3c(c(O)c1C2=O)C[C@](O)(C(=O)CO)C[C@H]3O[C@@H]1C[C@@H](NC(=O)CCCN(C)C2(c3ccc(F)cc3)CC3CCC2C3)[C@H](O)[C@@H](C)O1` (stereo partly specified), the growth was -59.7% (active).

On to `O=C(O)c1ccc(NC(=O)c2ccc(-c3cccc([N+](=O)[O-])c3)o2)cc1`, for which the growth was 91.8%.

In the case of `O=c1cc(CSc2nnc(SCc3cc(=O)oc4c3ccc3ccccc34)o2)c2ccc3ccccc3c2o1`, the growth is 89.9%.

As for `O=C(COc1ccc(/C=C2\COc3ccccc3C2=O)cc1)Nc1nccs1`, the growth is 79%.

Regarding `NC(=NCCCOc1ccc(Cl)cc1)Nc1ccc(Cl)cc1`, the growth is 23.4%.

In the case of `N#CN1CC[C@H](C(=O)Nc2cc3cc(C(N)=O)ccc3cn2)C1`, the growth is -8.58% (active).

Turning to `N#CCCN=Nc1c(O)[nH]c2ccc(F)cc12`, the growth was 96.3%.

Take `Nc1nc2ncc(CCNc3ccc(C(=O)O)cc3)nc2c(=O)[nH]1`: the growth was 108%.

`COc1cccc(-c2nc3sccn3c2-c2ccnc(NCCNS(=O)(=O)c3ccc(F)cc3)c2)c1`: the growth was 27.2%.

A further experiment has as its system NCI-H226 lung. The experiment is described as above. The conditions noted are these: 10 µM unless noted.
As to `CCCOc1ccc2nc(NC(=O)OC)[nH]c2c1`, the growth was 8.05% (active).

Regarding `NS(=O)(=O)c1ccc(CN=C2NC(=O)S/C2=C\c2ccc(Br)cc2)cc1`, the growth was 96.9%.

With `N=C(N)c1ccc(-c2ccc(-c3ccc4ccccc4c3)s2)s1`, the growth was 92.8%.

As for `COc1cc2nc(N3CCCC3)nc(Nc3ccccc3)c2cc1OC`, the growth was 29.2%.

With `C#Cc1cccc(NC(=O)c2ccccc2NC(=O)C=C)c1`, the growth was 97.6% [8.25 µM].

With `C#CC(F)(F)[C@]1(O)CC[C@H]2[C@@H]3CCC4=CC(=O)CCC4=C3[C@@H](c3ccc(C(C)=O)cc3)C[C@@]21C`, the growth was 93.3%.

Take `Cc1ccc(NC(=O)/C=C/c2ccccc2)c(C(N)=O)c1`: the growth is 68.2%.

For `CCOc1cc2ncc(C#N)c(Nc3ccc(OCc4cccc(F)c4)c(Cl)c3)c2cc1NC(=O)CC1CCSS1` (stereo unspecified), the growth was 56.1%.

With `CCOC(=O)c1c(C(=O)OCC)c2cc(-c3ccn4c(C(=O)c5ccccc5)c(C(=O)OCC)c(C(=O)OCC)c4c3)ccn2c1C(=O)c1ccccc1`, the growth is 93.1%.

For `NC(=O)c1cc(Br)ccc1NC(=O)/C=C/c1ccccc1`, the growth is 66.9%.

As for `COC(=O)[C@@H]1CCCN1C(=O)[C@@H]1CCCN1C(=O)[C@H](Cc1ccccc1)NC(=S)Nc1cc(C(F)(F)F)cc(C(F)(F)F)c1`, the growth is 80.2%.

As for `COc1ccc(-c2cc(=O)c3c(OC)c4ccoc4cc3o2)cc1`, the growth is 95.5%.

For the compound `NC(=NCCCC1(c2ccccc2)CCCC1)Nc1ccc(Cl)cc1`, the growth is 96.5%.

Turning to `COC(=O)c1ccc(Cn2cnc3c(N)ncnc32)cc1`, the growth was 106%.

As to `Cc1ccc2oc(=O)cc(C3c4ccc([nH]4)C(c4cc(=O)oc5ccc(C)cc45)c4ccc([nH]4)C(c4cc(=O)oc5ccc(C)cc45)c4ccc([nH]4)C(c4cc(=O)oc5ccc(C)cc45)c4ccc3[nH]4)c2c1` (stereo unspecified), the growth is -39.2% (active).

For the compound `O=C1c2cccc3cccc(c23)C(=O)N1CCCCN1CCN(CCCCOc2ccc(-c3nc4ccc(N5CCOCC5)cc4[nH]3)cc2)CC1`, the growth was 90.9%.

As to `Cn1cc(-c2nonc2-c2cn(C)c3ccc(F)cc23)c2cc(F)ccc21`, the growth was 51.3%.

Regarding `CCOC(=O)n1cc(-c2nonc2-c2cn(C)c3ncccc23)c2cc(F)ccc21`, the growth was 57.8%.

`C=CC(COC(c1ccccc1)(c1ccccc1)c1ccccc1)N(CC)CC` (stereo unspecified): the growth is 56.2%.

Consider `COCCNc1ccc2c3c(cccc13)C(=O)N(CCN(C)C)C2=O`, for which the growth was 5.99% (active).

In the case of `O=C1CC(=NCC(=O)n2c(-c3ccccc3)nc3ccccc32)NN1`, the growth is 90.2%.

For `CC/C=C\C[C@H]1C/C=C2/C(=O)C=C[C@H]2C/C=C\CCCC(=O)O1`, the growth was 40.5%.

For the compound `CCOC(=O)c1sc2nc(-c3cccc(OC)c3)nc(N3CCOCC3)c2c1C`, the growth is 79.5%.

For `CC(=O)Nc1ccc(S(=O)(=O)Nc2cccc(-c3nc(-c4ccc(NC(=O)c5cccnc5)cc4Cl)no3)c2)cc1`, the growth was 57.9%.

As to `COc1nc2c(c(=O)n1C)CN(Cc1ccccc1)C=N2`, the growth was 109%.

With `CCC(=O)c1ccc(Cl)s1`, the growth was 103%.

As to `O=S(=O)(Nc1ccc(I)cc1F)c1ccc(-c2cnc(C3CC3)o2)cc1`, the growth is 80.2%.

Take `Cc1ccccc1COc1ccc(-c2onc(C)c2-c2ccc(Cl)cc2)cc1`: the growth was 57.2%.

Take `O=C(/C=C/c1ccc(C(F)(F)F)cc1)Nc1ccc(C=C2c3ccccc3C(=O)c3ccccc32)cc1`: the growth was 67.8%.

Take `COc1cccc2c1C(=O)c1c(O)c3c(c(O)c1C2=O)C[C@](O)(C(=O)CO)C[C@H]3O[C@@H]1C[C@@H](NC(=O)CCCN(C)C2(c3ccc(F)cc3)CC3CCC2C3)[C@H](O)[C@@H](C)O1` (stereo partly specified): the growth is 65.2%.

Consider `O=C(O)c1ccc(NC(=O)c2ccc(-c3cccc([N+](=O)[O-])c3)o2)cc1`, for which the growth was 89.3%.

Regarding `O=c1cc(CSc2nnc(SCc3cc(=O)oc4c3ccc3ccccc34)o2)c2ccc3ccccc3c2o1`, the growth was 83.6%.

Take `O=C(COc1ccc(/C=C2\COc3ccccc3C2=O)cc1)Nc1nccs1`: the growth was 99%.

In the case of `NC(=NCCCOc1ccc(Cl)cc1)Nc1ccc(Cl)cc1`, the growth is 107%.

`N#CN1CC[C@H](C(=O)Nc2cc3cc(C(N)=O)ccc3cn2)C1`: the growth was -10% (active).

For the compound `N#CCCN=Nc1c(O)[nH]c2ccc(F)cc12`, the growth is 96.1%.

For `Nc1nc2ncc(CCNc3ccc(C(=O)O)cc3)nc2c(=O)[nH]1`, the growth was 100%.

For the compound `COc1cccc(-c2nc3sccn3c2-c2ccnc(NCCNS(=O)(=O)c3ccc(F)cc3)c2)c1`, the growth is 24%.
